# In PubChem BioAssay (NCATS):
# Inconclusive results are not listed. Where a call stands in place of a potency, no number is given. Unmarked numbers belong to inactive results. Active and inactive are the calls of the source. Calls follow the shape of the dose curve; as a rule, active = well fitted inhibition curve with a large enough effect; inconclusive = small, poorly fitted or top-dose-only effect; inactive = no such curve, though single readings can be large or run the other way.
# How the values were obtained:
# [1] = system: Zika virus NS2B-NS3 protease (unlinked complex); test: Primary screen GU Rhodamine qHTS for Zika virus inhibitors: Unlinked NS2B-NS3 protease assay (AID 1347159); conditions: Recombinant ZIKV NS2B-NS3 protease, Rhodamine110 substrate fluorescence; series mostly up to 107 µM; also: nearly all actives have a fitted effect of over 60% in size
# Procedure, shortened: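 Noncovalent NS2B hydrophilic domain–NS3 protease domain complex (25 nM) preincubated 15 min at room temperature with compounds (up to 114 microM) in 10 mM Tris-HCl pH 8.0, 0.01% Tween 20; 1.5 microM Rhodamine110 substrate added, fluorescence change over 15 min fitted to Hill equation.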
# [2] = system: Zika virus NS2B-NS3 protease (linked construct); test: Primary screen NINDS Rhodamine qHTS for Zika virus inhibitors (AID 1347160); conditions: purified NS2B-NS3 protease, Rhodamine110 substrate fluorescence; series mostly up to 57.1 µM; also: nearly all actives have a fitted effect of over 55% in size
# Procedure, shortened: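 Purified linked NS2B-NS3 protease (NS2B hydrophilic domain joined to NS3 protease by flexible linker), 25 nM in 10 mM Tris-HCl pH 8.0, 0.01% Tween 20. Compounds titrated, 15 min preincubation at room temperature; 1.5 microM Rhodamine110 substrate, FITC fluorescence change over 15 min.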
# Potency is read from the fitted curve at half-maximal effect.
Compound,Potency [1],Potency [2],"activity change, negative = inhibition [1]",outcome [2]
N#Cc1cc(C2=Nc3ccc(Br)cc3NC(=O)C2)ccn1,inactive,inactive,,
CC[C@H](C)/C=C(C)/C=C/C1=CC2=C(Cl)C(=O)[C@](C)(O)[C@H](OC(C)=O)[C@H]2CO1,10 µM (active),11.2 µM (active),,
CC(C)=CCC/C(C)=C/COCC1OC(n2ccc(=O)[nH]c2=O)C(O)C1O (centres undefined),inactive,inactive,,
CC(C)(O)c1ccc2c(c1)ncn2-c1cccc(-c2ccccc2C#N)c1,inactive,inactive,,
CC(C)c1ccc(NC(=O)Cn2cnc3c2c(=O)n(C)c(=O)n3C)cc1,inactive,inactive,,
CCCc1cc(C)[nH]c(=O)c1CNC(=O)c1cc(-c2ccc(N3CCN(C(C)C)CC3)nc2)cc2c1cnn2C(C)C,inactive,inactive,,
COc1ccc(N(C(=O)Nc2c(C)cccc2C)c2cc(Nc3ccc(N4CCN(C)CC4)cc3)ncn2)c(OC)c1,inactive,inactive,,
CCC(C)c1ccc(NC(=O)Cn2cnc3c2c(=O)n(C)c(=O)n3C)cc1 (centres undefined),inactive,inactive,,
COc1c(C)cc(NC(=O)c2nn(Cc3ccc(F)cc3)c3c2CN(C(=O)c2ccc[nH]2)C[C@]3(C)C(N)=O)cc1C,inactive,inactive,,
O=C(NCCCNc1nc(Nc2cccc(CN3CCOCC3)c2)ncc1C1CC1)C1CCC1,inactive,inactive,,
CN(C)C(=O)NC1(c2ccccc2)CCN(CCC[C@]2(c3ccc(Cl)c(Cl)c3)CCCN(C(=O)c3ccccc3)C2)CC1,inactive,inactive,,
C=C1C(=O)O[C@@H]2[C@H]3C(C)=CC(=O)C3=C(C)[C@@H](OC(=O)/C(C)=C\C)[C@H](O)[C@@H]12,inactive,inactive,,
Cc1cc2occ(CN(C)CCN(C)Cc3cn(-c4cccc(C(F)(F)F)c4)c4ccccc34)c(=O)c2cc1C,inactive,inactive,,
CC(C)(O)C1Cc2c(ccc(C(=O)CCc3ccccc3)c2O)O1 (centres undefined),inactive,inactive,,
Cc1cccc(-c2[nH]ncc2-c2ccnc3ccccc23)n1,inactive,inactive,,
CCC1C(=O)N(C)c2cnc(Nc3ccc(C(=O)NC4CCN(C)CC4)cc3OC)nc2N1C1CCCC1 (centres undefined),inactive,inactive,,

Compound,Potency [1],Potency [2],"activity change, negative = inhibition [1]",outcome [2]
CS(=O)(=O)Nc1ccc2oc3c(OC(F)F)ccc(C(=O)Nc4c(Cl)cncc4Cl)c3c2c1,inactive,inactive,,
Cc1ccc(NC(=O)C(C)C)cc1C1CCN(Cc2ccc(Oc3ccc(F)c(F)c3)cc2)CC1,inactive,inactive,,
COCCN(C(=O)c1cc(OC)c(OC)c(OC)c1)c1nc(-c2ccccc2)cs1,inactive,inactive,,
COc1ccc2c(c1)C(C(=O)N(Cc1ccc(N(C)C)cc1)c1ccc(C(C)C)cc1)CCC2 (centres undefined),inactive,inactive,,
CC1OC(OC2C(O)COC(O[C@@H]3[C@@H](O)[C@@H](O)[C@H](OC4C(OC(=O)[C@]56CCC(C)(C)CC5C5=CCC7[C@@]8(C)C[C@H](O)[C@H](OC9OC(CO)C(O)C(O)C9O)[C@@](C)(CO)C8[C@H](O)C[C@@]7(C)[C@]5(C)CC6)OCC(O)C4O)O[C@H]3C)C2O)C(O)C(O)C1O (some centres undefined),,,8.24% [at 19.1 µM],inactive [at 10.7 µM]
COc1ccc(S(=O)(=O)Nc2c(C)cc(C)cc2C)cc1,inactive,inactive,,
CC(C)c1cc2c(N3CCN(C4=NCC(C)(C)S4)CC3)ncnc2s1,inactive,inactive,,
Nc1nc(Cl)nc2c1ncn2C1OC(CO)C(O)C1F (centres undefined),inactive,inactive,,
Cc1ccc(-c2ncccn2)c(C(=O)N2C[C@H](COc3ccc(F)cn3)CC[C@H]2C)c1,inactive,inactive,,
C=CC(=O)N1CCC(Oc2cc3c(Nc4ccc(Cl)c(Cl)c4F)ncnc3cc2OC)CC1,inactive,inactive,,
O=c1ccc2ccc(OCCCCN3CCN(c4cccc5sccc45)CC3)cc2[nH]1,inactive,inactive,,
CC(C)CCCCC(=O)N[C@@H](CO)C(=O)N[C@@H](CC(C)C)C(=O)[C@@]1(CO)CO1,inactive,inactive,,
Cc1cc(-c2ncc(-c3cccnc3)cc2/C=C/c2ccccc2)cnc1-c1cccnc1,inactive,inactive,,
COC1C(O)C(OC2CCC3(C)C(CCC45CCC6C7(COC(=O)C7)OC4(O)C6(C)CCC35)C2)OC(C)C1OC1OC(CO)C(OC2OC(CO)C(O)C(O)C2O)C(O)C1O (centres undefined),inactive,inactive,,
CC1CCC(=O)CC(SCC(O)C(=O)O)CCC(=O)O1 (centres undefined),inactive,inactive,,
C=C1/C(=C/C=C2\CCC[C@]3(C)[C@@H]([C@H](C)CC[C@@H](O)C(C)(C)O)CC[C@@H]23)C[C@@H](O)C[C@@H]1O,inactive,inactive,,
